Screens from PubChem BioAssay.
TDP1 cell noCPT: qHTS for Inhibitors of human tyrosyl-DNA phosphodiesterase 1 (TDP1): qHTS in cells in absence of CPT | DT40 Tdp1-/- hTDP1 cells, no CPT, ATP luminescence, 48 h | Potency, µM (doses to about 46.2 µM), without a hit: at the top dose activity change, negative = growth inhibition, most hits filed as inhibitors | hit rate 15% among 420,000; also: potency is read from the fitted curve at half-maximal effect; % is scaled to controls: 0 for no effect and ±100 for the full control effect; nearly all actives have a fitted effect of over 55% in size
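Readout: luminescence from CellTiter-Glo after 30 min in the dark at RT. Cells: DT40 Tdp1-/- with stable hTDP1, 400/well. Exposure: compounds alone, ≥48 hr, 37 °C.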
IL-1B inflam inh: inflammasome signaling inhibition, IL-1 beta readout; hit rate 4.7% among 360,000; activity change, % at 57.5 µM; THP-1 LPS/ATP IL-1B secretion, AlphaLISA, 16 h; stronger effect = lower value; AID 743279; in the data active = activity change below about -50%; inconclusive = mostly about -30% to -49%; also: % is scaled to controls: 0 for no effect and ±100 for the full control effect
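Secreted IL-1B measured by AlphaLISA bead assay after 16 h compound exposure of THP-1 cells; compounds (final up to 57.5 uM) added 1 h before LPS (250 ng/mL) and ATP (1.25 mM) stimulation; lower signal means less secretion.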
DT40 TDP1 CPT: growth inhibition of DT40 Tdp1-/-;hTDP1 cells with camptothecin (screen for TDP1 inhibitors); chicken DT40 Tdp1-/-;hTDP1 cells + 20 nM CPT, ATP luminescence, 48 h; hit rate 12% among 420,000; Potency, µM (top dose mostly 46.2 µM), for the others: top-dose activity change, negative = growth inhibition, most hits filed as inhibitors; AID 686979; also: potency is read from the fitted curve at half-maximal effect; % is scaled to controls: 0 for no effect and ±100 for the full control effect; nearly all actives have a fitted effect of over 55% in size
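Cell growth measured by CellTiter-Glo luminescence after a minimum 48 h, 37 C compound exposure with 20 nM CPT in Tdp1-knockout DT40 cells stably expressing hTDP1, seeded 400/well; qHTS titration format.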
ClpP mod: qHTS Assay for Activators of ClpP; ATP-dependent Clp protease proteolytic subunit (Bacillus subtilis (strain 168)), P80244; purified B. subtilis ClpP, FRET peptide cleavage, 20 min; Potency, µM (top dose mostly 57.5 µM), for inactives: at the top dose activity change, negative = active; hit rate 1.9% among 340,000; active = well fitted falling curve with a large enough effect; inconclusive = small, poorly fitted or top-dose-only effect; inactive = no such curve, though single readings can be large or run the other way; also: potency is read from the fitted curve at half-maximal effect; the source files actives as falling curves though it sought activators and does not explain the sign; nearly all actives have a fitted effect of over 65% in size
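Buffer: 100 mM Tris/HCl pH8, 100 mM KCl, 0.05% low protease BSA, 2.5% glycerol, 0.01% Tween-20. ClpP 10 microg/mL final; 20 min RT; delta FRET normalized to ADEP and DMSO controls.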
DRD3 antagonist: blocks the human D3 dopamine receptor. P35462. D3R cells, DiscoveRx beta-arrestin luminescence, antagonist mode; stronger effect = lower value. max response, negative = inhibition, %. hit rate 2.5% among 360,000. AID 652054; in the data active = max response below about -50%; inconclusive = no clear call, values can overlap the other calls; also: % is scaled to controls: 0 for no effect and ±100 for the full control effect
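Cells expressing the human receptor were seeded at 1500 cells/well, incubated overnight at 37 degrees C in 5% CO2, then exposed to library compounds with dopamine controls for 90 minutes at 37 degrees C before luminescent detection.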
DRD3 agonist: agonists of human D3 dopamine receptor. max activation, %. AID 652048. D3R DiscoveRx beta-arrestin cells, luminescence, 90 min. P35462. hit rate 0.58% among 410,000; in the data active = max activation above about 30%; also: 0% is about no effect
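Agonist mode: compounds and dopamine controls were applied to plated cells for 90 min at 37 degrees C after an overnight attachment at 1500 cells/well. Luminescent read-out followed 30 - 60 minutes at room temperature with DiscoveRx detection reagent.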
Numbers without * were called inactive; ? = inconclusive; . = not tested or not shown; [ ] = dose if it differs, or a comment. This is a sample that favours compounds with a hit; in the whole collection about 21% have one here. Unless noted, calls follow the shape of the dose curve; as a rule, active = well fitted inhibition curve with a large enough effect; inconclusive = small, poorly fitted or top-dose-only effect; inactive = flat fitted curve, though single readings scatter.

SMILES | TDP1 cell noCPT | IL-1B inflam inh | DT40 TDP1 CPT | ClpP mod | DRD3 antagonist | DRD3 agonist
O=C(NCCc1ccccc1)c1ccc(-c2cccnc2)c2ccoc12 | 14.6µM* | -26.1 | ? | 4.7% | -15.6 | -5.5
CC1CCCN(CC(O)COC(c2ccccc2)c2ccccc2)C1 (configuration not stated) | -25.9% | ? | -5.5% | . | -20.7 | -19.4
Cc1noc(C)c1CC(=O)N1CCOc2c(cc(-c3nc4ccccc4s3)cc2OC2CCOC2)C1 (configuration not stated) | -8.6% | . | 11.5%[9.04 µM] | . | . | .
O=S(=O)(c1ccccc1)N1CCC2(CCN(Cc3ccncc3)CC2)CC1 | 20.6µM* | . | ? | . | . | .
O=C(CNC(=O)C1CCCCC1)OCC(=O)c1ccc(C2CCCCC2)cc1 | ? | . | ? | -0.2% | . | .
Cc1ccc(NC2CCCN(C(=O)c3cc(C(C)C)nn3C)C2)cc1C (configuration not stated) | -14.0% | 27.8 | -14.7% | -4.9% | -1.1 | 1.0
O=C(NCC1OCCc2ccccc21)c1cc(COc2c(F)cccc2F)on1 (configuration not stated) | 16.4µM* | -7.0 | -8.7% | . | 2.2 | -8.2
Cn1c(SCC(=O)Nc2ccc(NC(=O)c3cccc(F)c3)cc2)nnc1-c1ccncc1 | -27.6% | 27.9 | -24.7% | . | 8.0 | 9.8
N#CC1=C(N)Oc2ccc3ccccc3c2C1c1cccnc1 (configuration not stated) | 5.17µM* | 0.0 | 3.66µM* | -1.5% | 6.8 | 0.7
Cc1ccc2[nH]c(=O)c3cc(C(=O)N(C)c4ccc(Br)cc4)sc3c2c1 | 3.26µM* | . | 3.66µM* | ? | . | 3.7
CCOC(=O)C1CCCCN1C(=O)c1cnn(-c2nccc(-c3cc(C)sc3C)n2)c1C1CC1 (configuration not stated) | ? | . | -9.2%[9.04 µM] | . | . | .
COCC(=O)N1c2nc(-c3ccco3)nn2C2(CCCCC2)[C@@H]2CCCC[C@@H]21 | ? | . | ? | -2.7% | . | 2.6
CCc1ncc(/C=C2\C(=O)Nc3ccccc32)[nH]1 | -6.2% | ? | -2.8% | . | 13.9 | 1.5
COc1cc(C2c3cc4c(cc3OC(NNC(N)=S)C2C)OCO4)cc(OC)c1OC (configuration not stated) | 0.92µM* | ? | 1.3µM* | -2.0% | -15.9 | -3.6
COc1ccc(-c2cc(C(=O)Nc3c(C(=O)c4ccc(C)cc4)oc4ccccc34)no2)cc1 | 5.8% | . | -4.2% | 1.0% | . | -21.3
CCSc1nc(N)nc2c1ncn2C1OC(CO)C(O)C1O (configuration not stated) | -20.2% | 40.6 | -18.3% | ? | 12.9 | 1.7
Cc1ccccc1OCC(=O)Nc1cccc(S(=O)(=O)NC2=NCCCCC2)c1 | ? | -8.1 | ? | 0.5% | 14.1 | 1.0
O=C(c1csnn1)N1CCC2(CCN(Cc3cc(C(F)(F)F)cc(C(F)(F)F)c3)CC2)CC1 | 23.1µM* | . | ? | . | . | .
CCc1cccc(-n2nnc(-c3nc(-c4ccccc4Cl)no3)c2N)c1 | -2.0% | . | 7.6% | -4.8% | . | 10.5
COC(=O)c1ccn(C(=O)c2ccc(Cl)cc2)n1 | -1.6% | -21.2 | -0.3% | 28.2µM* | 22.1 | 0.5
Cc1nn(-c2ccccc2)c(N)c1N=Nc1cccc(S(=O)(=O)N2CCOCC2)c1 | 16.4µM* | -56.2* | ? | . | 4.4 | 2.4
OCl | -4.0% | . | -1.8% | . | . | 6.3
COc1ccc(S(=O)(=O)Oc2ccc3ccccc3c2)cc1 | 29.1µM* | -12.8 | 16.4µM* | 0.9% | -11.8 | -8.5
COc1ccc(S(=O)(=O)c2c(Nc3ccc(F)cc3)sc(C(=O)c3ccc(C)cc3C)c2N)cc1 | ? | . | ? | -2.3% | . | -3.5
Cc1cc2nc(C3CCCCC3)c(Cc3ccccc3)n2c(C)c1Br | 23.1µM* | 40.9 | ? | -2.7% | -21.2 | -17.8
SMILES | TDP1 cell noCPT | IL-1B inflam inh | DT40 TDP1 CPT | ClpP mod | DRD3 antagonist | DRD3 agonist
CCOc1ncccc1C(=O)Nc1ccc(OC)c(S(=O)(=O)N2CCOCC2)c1 | -2.5% | -2.0 | -15.6% | 0.5% | 7.8 | -0.8
O=C1NCCN1CCNc1nc(NCC2CC2)nc2cc(-c3ccccc3)sc12 | 20.6µM* | . | ? | ? | ? | -10.4
O=C(Nc1ccc(F)c(F)c1)c1cc(S(=O)(=O)NC2CCCC2)ccc1F | 23.1µM* | . | ? | ? | . | -9.6
COc1cc2c(c(OC)c1CC=C(C)C)C[C@H](c1ccc(O)cc1O)CO2 | ? | -17.5 | -24.6% | -13.5% | 0.5 | -3.5
CCCC1OC23CCCCC2C(C#N)(C(=N)O3)C1(C#N)C#N (configuration not stated) | 16.4µM* | ? | 7.31µM* | ? | -26.9 | 6.9
COc1ccc(-c2nc(-c3ccccc3)c(-c3cc([N+](=O)[O-])ccc3C)[nH]2)cc1OC | 18.4µM* | -6.1 | 23.1µM* | -2.0% | -8.5 | -5.1
CS(=O)(=O)c1[nH]nc(-c2ccccc2)c1C#N | 13.3% | 0.7 | 23.3% | 0.7% | 2.0 | 2.1
Cc1ccc(NC(=S)N2CCC(NC(=O)c3ccc(F)cc3)CC2)cc1C | -27.0% | -12.6 | -1.4% | -1.7% | -0.2 | -6.3
CCOC(=O)C(NC(=O)c1ccc(Cl)cc1Cl)(Nc1ccc(C)cc1)C(F)(F)F (configuration not stated) | 16.4µM* | -20.8 | 23.1µM* | 3.1% | 7.5 | -0.6
COc1ccc(-c2oc3ccc(-c4cc(OC)c(OC)c(OC)c4)cc3c2C#Cc2ccccn2)cc1 | ? | -1.8 | 18.4µM* | 3.8% | 83.0 | 10.7
Nc1nc2n(n1)C(=O)CC(c1ccccc1[N+](=O)[O-])N2 (configuration not stated) | -4.3% | -8.8 | 1.4% | -13.7% | 9.7 | 1.2
CC1(C)OC2C(CO)OC(n3cnc4c(=S)nc[nH]c43)C2O1 (configuration not stated) | -1.4% | 4.8 | -1.9% | . | 37.2 | 8.9
Cc1ccc(Cl)cc1N1CCN(c2cccc[n+]2C)CC1 | 25.9µM* | -10.5 | ? | 1.0% | 3.2 | -3.3
COc1ccc(-c2nc(-c3ccccc3)c(-c3ccc(F)cc3)[nH]2)c(OC)c1C | ? | . | 20.6µM* | 4.6% | . | -15.1
CC(=O)Nc1ccc(S(=O)(=O)Nc2ccc3c(c2)CCC3)cc1 | 13µM* | -2.7 | -75.1% | . | -9.6 | 1.8
CCC1CN(C(=O)N2CCC(C(=O)NCc3ccccc3OC)CC2)c2cc(C)ccc2O1 (configuration not stated) | ? | 5.4 | 16.4µM* | 1.2% | 36.5 | 12.3
COc1ccc(C)cc1NC(=O)CCS(=O)(=O)c1ccc2c(c1)oc(=O)n2C | 0.9% | 62.8 | -1.5% | -0.4% | 10.0 | 6.8
COc1ccc(-c2nc3ccc(C(=O)NCC(OC)OC)cc3nc2-c2ccc(OC)c(OC)c2)cc1OC | ? | -7.2 | ? | -0.3% | 5.7 | 6.1
